For assay [1], the target named is Aldehyde dehydrogenase, mitochondrial (Homo sapiens) (UniProt P05091). In words: qHTS for Inhibitors of the Aldehyde Dehydrogenase Family (ALDH2) Primary screen (AID 2061308). Further: nearly all actives have a fitted effect of over 55% in size. As to conditions: ALDH2 enzyme inhibition qHTS, 1536-well; series mostly up to 56 µM.
For assay [2], the target named is Retinaldehyde dehydrogenase 3 (Homo sapiens) (UniProt P47895). In words: qHTS for Inhibitors of the Aldehyde Dehydrogenase Family (ALDH1A3) Primary screen (AID 2061315). To be noted: ALDH inhibition qHTS; series mostly up to 56 µM.

Records with an inconclusive call do not appear. Entries that show only a call come without a potency. Calls of active or inactive are those of the source. The call rests on the fitted dose curve; in most records, active means well fitted curve in the direction sought with a large enough effect; inconclusive means small, poorly fitted or top-dose-only effect, or another doubt; inactive means no such curve, though single readings can be large; an effect the other way counts as inactive or inconclusive.

`C=C[C@H]1C(O[C@@H]2O[C@H](CO)[C@@H](O)[C@H](O)[C@H]2O)OC=C2C(=O)N3CCc4c([nH]c5ccccc45)[C@H]3C[C@H]21` (some centres undefined): the Potency entry in assay [1] and in assay [2] was “inactive” each time.

With `O=C(Nc1ccc([S+](=O)([O-])Nc2nccs2)cc1)c1ccn[nH]1`, the Potency entry in assay [1] and in assay [2] was “inactive” throughout.

Turning to `O=C1CCCC2=C1C(c1[nH]ncc1Cl)N=C(Nc1nc3cc([S+](=O)([O-])N4CCCC4)ccc3o1)N2` (centres undefined), the Potency result in assay [1] and in assay [2] was “inactive” throughout.

Consider `O=C(NC1CCCc2c1cnn2-c1ccc(F)cc1F)c1cccc(=O)[nH]1` (centres undefined), for which the Potency result in assay [1] and in assay [2] was “inactive” throughout.

In the case of `Cc1cc(C)nc(NC(=S)N2CCN(c3ccc(C(F)(F)F)cc3Cl)CC2)c1`, the Potency result in assay [1] and in assay [2] was “inactive” each time.

Turning to `Fc1cc(Nc2nc(-c3ccncc3)nc3ccccc23)ccc1-c1ccc(F)c(F)c1F`, the Potency result in assay [1] and in assay [2] was “inactive” throughout.

`CN1CCN(C(=O)[C@H](Cc2ccc(O[S+](=O)([O-])c3cccc4cnccc34)cc2)N[S+](=O)([O-])c2cccc3cnccc23)CC1`: the Potency entry in assay [1] and in assay [2] was “inactive” throughout.

Take `Cc1ccc(OCCn2c(CCNC(=O)c3cc(F)cc(F)c3)nc3ccccc32)cc1`: the Potency entry in assay [1] and in assay [2] was “inactive” each time.

For the compound `CC(Oc1ccc2[nH]nc(/C=C/c3cnn(CCO)c3)c2c1)c1c(Cl)cncc1Cl` (centres undefined), the Potency result in assay [1] and in assay [2] was “inactive” each time.

Take `CN(C)[C@@H]1CCN(c2cccc(Nc3nn4c(=O)c5ccccc5nc4s3)c2)C1`: the Potency entry in assay [1] and in assay [2] was “inactive” each time.

`Cc1cccc(-c2ccc3ncnc(NCc4cccnc4)c3c2)c1`: the Potency entry in assay [1] and in assay [2] was “inactive” in each case.

With `COc1ccc(S(=O)(=O)NC2CCN(C#N)CC2)cc1`, the Potency result in assay [1] and in assay [2] was “inactive” in each case.

Turning to `CC(=O)Nc1nc(C)c(-c2nc(N3CCCC(O)C3)no2)s1` (centres undefined), the Potency entry in assay [1] and in assay [2] was “inactive” in each case.

Consider `Cc1ccc(-c2ccc(=O)n(CC(=O)NCc3ncc[nH]3)n2)cc1`, for which the Potency entry in assay [1] and in assay [2] was “inactive” in each case.

Take `COc1ccc(CC(=O)Nc2nc(-c3ccc4c(c3)CCN4C(=O)c3ccccc3C)c(C)s2)cc1`: the Potency result in assay [1] and in assay [2] was “inactive” in each case.

As for `CC(=O)c1c(C)[nH]c(C(=O)Nc2ccc(OCCCN(C)C)c(S(=O)(=O)Nc3ccc(Br)cc3)c2)c1C`, the Potency result in assay [1] and in assay [2] was “inactive” in each case.

On to `FC(F)(F)c1cccc(N2CCN(C(=S)Nc3cc(C(F)(F)F)ccn3)CC2)c1`, for which the Potency entry in assay [1] and in assay [2] was “inactive” in each case.

As to `O=C(Cc1nnc(-c2cc3ccccc3[nH]2)o1)Nc1cc(C(F)(F)F)ccc1Cl`, the Potency result in assay [1] and in assay [2] was “inactive” in each case.

On to `Cn1ccc2cc(-c3ccc4ncnc(NCc5cccs5)c4c3)ccc21`, for which the Potency result in assay [1] and in assay [2] was “inactive” each time.

For `CCCCNc1nc(C)nc2c1nc(-c1ccccc1)n2CCN1CCCC1`, the Potency result in assay [1] and in assay [2] was “inactive” each time.

`COc1ccc(C2=Nn3c(nnc3-c3ccccc3Cl)SC2)cc1OC`: the Potency result in assay [1] and in assay [2] was “inactive” each time.

Consider `COC(=O)C1=CO[C@@H](O[C@@H]2O[C@H](CO)[C@@H](O)[C@H](O)[C@H]2O)[C@H]2[C@@H]1CC(OC)O[C@@H]2C` (some centres undefined), for which the Potency result in assay [1] and in assay [2] was “inactive” each time.

For the compound `CCOc1ccc(CCNC(=O)c2cnon2)cc1OCC`, the Potency entry in assay [1] and in assay [2] was “inactive” each time.

In the case of `CC(C)Nc1nc(C#N)nc(Nc2ccccc2)n1`, the Potency result in assay [1] and in assay [2] was “inactive” in each case.

With `CCOc1ccc(CCNC(=O)c2cc3sccc3[nH]2)cc1OCC`, the Potency entry in assay [1] and in assay [2] was “inactive” each time.

Consider `Cc1ccc(OCCn2c(CCNC(=O)CCN3CCCCC3)nc3ccccc32)cc1`, for which the Potency result in assay [1] and in assay [2] was “inactive” throughout.

Turning to `Cc1ccc(-c2cc(C(=O)Nc3ccn[nH]3)c3ccccc3n2)cc1C`, the Potency result in assay [1] and in assay [2] was “inactive” in each case.

For `O=C(Nc1nc(-c2ccccc2)cs1)c1ccncc1NS(=O)(=O)c1ccc2c(c1)CCC2`, the Potency result in assay [1] and in assay [2] was “inactive” in each case.

Turning to `Cc1ccc(NC(=O)CSc2nnc(-c3cccc([S+](=O)([O-])N4CCCC4)c3)n2-c2c(C)cccc2C)cc1`, the Potency entry in assay [1] and in assay [2] was “inactive” each time.

For the compound `O=C(O)c1cccc2c1C(=O)N(c1ccccc1)C2`, the Potency result in assay [1] and in assay [2] was “inactive” each time.

As to `N#CN1CCC(N[S+](=O)([O-])c2cccc(F)c2)CC1`, the Potency result in assay [1] and in assay [2] was “inactive” in each case.

`O=S(=O)(c1ccccc1)N1CCN(c2nc(C3CC3)nc3ccccc23)CC1`: the Potency result in assay [1] and in assay [2] was “inactive” in each case.

As for `N#Cc1ccc(Nc2ncc(-c3cccc4ccccc34)o2)cc1`, the Potency result in assay [1] and in assay [2] was “inactive” throughout.

As for `O=S(=O)(Nc1cccc2cccnc12)c1ccc(Br)s1`, the Potency result in assay [1] and in assay [2] was “inactive” in each case.

In the case of `COc1ccccc1C(=O)N1CCc2cc(-c3nc(NC(=O)Cc4ccc5c(c4)OCO5)sc3C)ccc21`, the Potency result in assay [1] and in assay [2] was “inactive” throughout.

For `Cc1csc(CNc2ncnc3ccc(-c4cccc(Cl)c4)cc23)c1`, the Potency result in assay [1] and in assay [2] was “inactive” each time.

In the case of `Fc1ccc(-c2ccc(Nc3nc(-c4ccncc4)nc4ccccc34)cc2F)c(Cl)c1`, the Potency entry in assay [1] and in assay [2] was “inactive” throughout.

Turning to `O=C(Nc1ccccn1)c1sc2ccc([N+](=O)[O-])cc2c1Cl`, the Potency entry in assay [1] and in assay [2] was “inactive” each time.

For `Cc1cc(C)c(S(=O)(=O)Nc2cccc3cccnc23)c(C)c1`, the Potency result in assay [1] and in assay [2] was “inactive” throughout.

As for `FC(F)(F)c1cc(-c2nc3ccccc3s2)cc(C(F)(F)F)c1`, the Potency entry in assay [1] and in assay [2] was “inactive” in each case.

Regarding `C[C@H](N)C(=O)Nc1ccc(Cl)cc1C(=O)c1ccc[nH]1`, the Potency result in assay [1] and in assay [2] was “inactive” each time.

In the case of `Cc1cc(C)nc(NC(=S)N2CCN(c3cnccn3)CC2)c1`, the Potency result in assay [1] and in assay [2] was “inactive” throughout.

In the case of `O=C(OCC#CCSc1nnc(-c2ccc(Cl)cc2)o1)c1ccc(F)cc1`, the Potency entry in assay [1] and in assay [2] was “inactive” throughout.

Regarding `O=C(Nc1ccccc1)Nc1nnc(-c2ccncc2)s1`, the Potency entry in assay [1] and in assay [2] was “inactive” in each case.

For `COc1ccc(N2C[C@]34C=C[C@H](O3)C(C(=O)O)C4C2=O)cc1OC` (some centres undefined), the Potency entry in assay [1] and in assay [2] was “inactive” in each case.

Regarding `FC(F)(F)c1cccc(N2CCN(C(=S)Nc3ccccn3)CC2)c1`, the Potency result in assay [1] and in assay [2] was “inactive” throughout.

`Cc1cc(C)nc(NC(=S)N2CCN(C3=Nc4ccccc4Oc4ccccc43)CC2)c1`: the Potency entry in assay [1] and in assay [2] was “inactive” in each case.

Consider `COCC1CCCN(C(=O)CC(c2ccc3c(c2)OCO3)c2c(O)cc(OC)cc2OC)C1` (centres undefined), for which the Potency result in assay [1] and in assay [2] was “inactive” each time.

For the compound `COc1ccc(C2Nc3ccccc3C(=O)N2Cc2ccccn2)cc1COc1c(C)cccc1C` (centres undefined), the Potency result in assay [1] and in assay [2] was “inactive” throughout.

As to `Cc1c(P(=S)(c2ccccc2)c2ccccc2)[n+]2ccccc2n1CCCCCc1ccccc1`, the Potency result in assay [1] and in assay [2] was “inactive” in each case.

As to `CC/C(=C(\c1ccc(O)cc1)c1ccc(OCCNC)cc1)c1ccccc1`, the Potency result in assay [1] and in assay [2] was “inactive” in each case.

`C[C@H]1CC[C@@]2(OC1)O[C@H]1CC3C4CC[C@H]5C[C@@H](O)CC[C@]5(C)C4=CC(=O)[C@]3(C)[C@H]1[C@@H]2C` (some centres undefined): the Potency entry in assay [1] and in assay [2] was “inactive” throughout.

`Cc1ccc(OCCn2c3c(c4ccccc42)CCN(C(=O)C2CCCCC2)C3)cc1`: the Potency entry in assay [1] and in assay [2] was “inactive” each time.

In the case of `COc1ccc(C(=O)Oc2ccc(-c3nc4ccccc4[nH]3)cc2)cc1OC`, the Potency result in assay [1] and in assay [2] was “inactive” each time.

For `O=c1[nH]c2ccc(S(=O)(=O)N3CCN(S(=O)(=O)c4ccc5c(c4)OCCO5)CC3)cc2[nH]c1=O`, the Potency entry in assay [1] and in assay [2] was “inactive” in each case.

As for `Cc1cc(NC(=O)Nc2nnc(-c3ccncc3)s2)ccc1Cl`, the Potency entry in assay [1] and in assay [2] was “inactive” each time.

For the compound `Cc1noc(C)c1-c1ccc2ncnc(NCc3cccc(F)c3)c2c1`, the Potency entry in assay [1] and in assay [2] was “inactive” throughout.

`CCN(CC)CCCn1c(-c2ccccc2)nc2c(N3CCOCC3)nc(C)nc21`: the Potency result in assay [1] and in assay [2] was “inactive” throughout.

For the compound `O=C(CNC(=O)c1ccc(Cl)cc1)OC(C(=O)Nc1cc(C(F)(F)F)ccc1Cl)c1ccccc1` (centres undefined), the Potency entry in assay [1] and in assay [2] was “inactive” each time.

As for `O=C(Cn1nc(-c2ccccc2)ccc1=O)NCCc1ccccc1`, the Potency entry in assay [1] and in assay [2] was “inactive” throughout.

As to `Cc1ccc(-c2cc(C(=O)Nc3ncco3)c3ccccc3n2)cc1C`, the Potency result in assay [1] and in assay [2] was “inactive” throughout.

Regarding `O=C1c2ccccc2C(=O)N1c1cccc2cnccc12`, the Potency entry in assay [1] and in assay [2] was “inactive” in each case.

Take `Cc1ccc(NS(=O)(=O)c2ccc(Cl)cc2)cc1C`: the Potency result in assay [1] and in assay [2] was “inactive” each time.

Take `CS(=O)(=O)Nc1ccc(-c2nc(NCc3ccc(-c4ccnc(C(F)(F)F)c4)cc3)c3ccccc3n2)cc1`: the Potency result in assay [1] and in assay [2] was “inactive” in each case.

In the case of `C/C=C(\C)C(=O)O[C@H]1C=C(CO)C(=O)[C@H](OC(C)=O)[C@H]1C(C)C`, the Potency result in assay [1] and in assay [2] was “inactive” throughout.

Take `Nc1nc(NCC2CCC(CNS(=O)(=O)c3cccc4ccccc34)CC2)nc2ccccc12` (centres undefined): the Potency result in assay [1] and in assay [2] was “inactive” throughout.

As to `COc1cc(C2Nc3ccccc3C(=O)N2Cc2ccccc2)ccc1OCc1ccc(NC(C)=O)cc1` (centres undefined), the Potency result in assay [1] and in assay [2] was “inactive” each time.

The values are drawn from PubChem BioAssay (NCATS).
